Source: PubChem BioAssay
Compounds with a hit are over-represented: about 10% of the library has one in this group of screens.
HEK293 tox – cytotoxic compounds in HEK 293 cells; HEK 293 viability, ATP luminescence (CellTiter-Glo), 48-72 h; Potency, µM (doses to about 115 µM), for inactives: top-dose activity change, negative = cytotoxicity, hits mostly inhibitors; AID 1345083; 94,000 compounds, 6.6% hits; note: % is set by controls: 0 for no effect and ±100 for the full control effect; nearly all actives have a fitted effect of over 60% in size
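Read-out: CellTiter-Glo ATP luminescence. Cells: HEK 293, 250 cells/well. Exposure: 48 or 72 hr, 37 degree Celsius.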
FLuc inh – Photinus pyralis luciferase inhibition; P08659; purified P. pyralis luciferase, luminescence, biochemical; Potency, µM (doses to about 115 µM), usual class: inhibitors; 76,000 compounds, 2.5% hits; note: % is set by controls: 0 for no effect and ±100 for the full control effect; nearly all actives have a fitted effect of over 65% in size
Target sequence (P08659 whole entry, looked up): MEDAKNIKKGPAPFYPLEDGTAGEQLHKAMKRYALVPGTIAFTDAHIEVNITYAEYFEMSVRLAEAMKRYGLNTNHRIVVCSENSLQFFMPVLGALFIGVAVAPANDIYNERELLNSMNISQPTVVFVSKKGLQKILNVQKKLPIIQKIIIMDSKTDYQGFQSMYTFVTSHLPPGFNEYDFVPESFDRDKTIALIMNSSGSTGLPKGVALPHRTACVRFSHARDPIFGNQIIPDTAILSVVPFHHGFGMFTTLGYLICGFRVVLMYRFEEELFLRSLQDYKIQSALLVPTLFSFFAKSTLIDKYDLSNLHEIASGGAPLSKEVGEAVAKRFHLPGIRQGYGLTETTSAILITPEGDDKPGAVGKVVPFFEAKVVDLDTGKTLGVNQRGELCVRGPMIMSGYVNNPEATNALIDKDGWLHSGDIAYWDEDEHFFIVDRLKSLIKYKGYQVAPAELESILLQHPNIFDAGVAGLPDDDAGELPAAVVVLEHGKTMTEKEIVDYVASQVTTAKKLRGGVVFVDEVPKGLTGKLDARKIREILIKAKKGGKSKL
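Luminescence read by CCD imager after adding enzyme (10nM final) to wells holding compound, titrated in qHTS. Substrates 10uM each D-luciferin and ATP; buffer 50mM Tris acetate pH 7.5, 10mM Mg acetate, Tween-20, BSA.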
GPT2 inh – GPT2 alanine aminotransferase inhibition; Potency, µM (top dose mostly 57.7 µM), for the others: top-dose activity change, negative = inhibition, most hits filed as inhibitors; Recombinant GPT2, coupled pyruvate oxidase/HRP Amplex Red fluorescence; 100,000 compounds, 0.25% hits; Q8TD30; note: % is set by controls: 0 for no effect and ±100 for the full control effect; nearly all actives have a fitted effect of over 60% in size
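GPT2 10ng/uL, a-KG 250uM, L-Ala 2mM, HEPES pH7.5 + 0.0001% Tween; 30 min RT. Then Amplex mix (PO/HRP/ThPP), 30 min RT dark, fluorescence. AOA 50uM used as positive control.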
NIH3T3 tox – NIH 3T3 cell cytotoxicity; 94,000 compounds, 4.3% hits; Potency, µM (highest dose often 96.7 µM), for the others: at the highest dose activity change, negative = cytotoxicity, actives largely listed as inhibitors; NIH 3T3 viability, CellTiter-Glo ATP luminescence, 48-72 h; AID 1345082; note: % is set by controls: 0 for no effect and ±100 for the full control effect; nearly all actives have a fitted effect of over 55% in size
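First NIH 3T3 cells are plated at 400 cells/well; next compound is pinned in; then plates incubate 48 or 72 hr at 37 °C; finally CellTiter-Glo is added and luminescence read after 10 min.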
hNpr1 antagonist – human Npr1 receptor antagonism. P16066. HEK293 hNpr1 GloSensor cGMP, ANP-stimulated luminescence. Potency, µM (series often up to 46.3 µM), inactives show top-dose activity change, negative = inhibition, hits mostly inhibitors. 76,000 compounds, 1.6% hits. AID 1347048; calls by dose curve; note: % is set by controls: 0 for no effect and ±100 for the full control effect; nearly all actives have a fitted effect of over 60% in size
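Compound pre-incubated 30 min at room temperature on GloSensor-loaded HEK293 cells stably carrying hNpr1 and the pGS-40F cGMP biosensor. Stimulation uses hNppA at 0.1 nM final; luminescence is taken at baseline and 20 min post-agonist.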
Npr1 antag conf – confirmation of human Npr1 natriuretic peptide receptor antagonists; shares compounds with hNpr1 antagonist; HEK293 hNpr1 cGMP GloSensor luminescence, ANP-stimulated; Potency, µM (top dose mostly 57.6 µM), for the others: at the highest dose activity change, negative = inhibition, usual class: inhibitors; 1,400 compounds, 76% hits; calls by dose curve; note: nearly all actives have a fitted effect of over 70% in size
Npr2 selectivity – selectivity test of Npr1 antagonists against human Npr2. AID 1347046. Potency, µM (titrated, usually from 57.6 µM), for inactives: at the highest dose activity change, negative = inhibition, hits mostly inhibitors. shares compounds with hNpr1 antagonist. HEK293 hNpr2 GloSensor cGMP luminescence, CNP-stimulated. 1,400 compounds, 67% hits; calls by dose curve; note: nearly all actives have a fitted effect of over 70% in size
FLuc inh counter – FLuc enzyme inhibition, Npr1 counter-screen; Potency, µM (doses to about 57.6 µM), inactives show at the highest dose activity change, negative = inhibition, most hits filed as inhibitors; 1,400 compounds, 0.7% hits; AID 1347047; shares compounds with hNpr1 antagonist; purified FLuc enzyme, luminescence, Km substrate; note: 0% is about no effect
GloSensor cGMP – control cell line activity, Npr1 antagonist counter-screen. shares compounds with hNpr1 antagonist. Potency, µM (top dose mostly 57.6 µM), for the others: at the top dose activity change, negative = inhibition, hits mostly inhibitors. AID 1347051. HEK293 GloSensor cGMP, SNP-stimulated, luminescence. 1,400 compounds, 69% hits; calls by dose curve; note: % is set by controls: 0 for no effect and ±100 for the full control effect; nearly all actives have a fitted effect of over 70% in size
Starred values were filed as active, the others as inactive; i = inactive; ? = inconclusive; · = not tested or not shown; [ ] = another dose, or the depositor's remark. Unless noted, calls come from the whole dose curve; as a rule, active = well fitted curve in the direction sought with a large enough effect; inconclusive = small, poorly fitted or top-dose-only effect, or another doubt; inactive = no such curve, though single readings can be large; an effect the other way counts as inactive or inconclusive. Potency is the fitted concentration of half-maximal effect.

SMILES | HEK293 tox | FLuc inh | GPT2 inh | NIH3T3 tox | hNpr1 antagonist | Npr1 antag conf | Npr2 selectivity | FLuc inh counter | GloSensor cGMP
Cc1nn(-c2ccccc2)c2c1C(C(C)C)N(C1CCCN([S+](=O)([O-])c3cccc(C(F)(F)F)c3)C1)C2=O (configuration not stated) | -9% | · | · | -22% | · | · | · | · | ·
COc1cccc(-c2cc(C3CCN(C(=O)c4ccc(Br)cc4)CC3)[nH]n2)c1 | ? | i | 5% | ? | ? | 27µM* | ? | 3% | ?
COc1ccc(Nc2ccnc(N3CCCC(C(=O)N4CCCCC4)C3)n2)cc1 (configuration not stated) | ? | · | i | ? | · | · | · | · | ·
CCOC(=O)c1ccccc1NC(=O)Cn1c(N(C)Cc2ccccc2)nc(C)cc1=O | -16% | i | i | -13% | -10% | · | · | · | ·
O=C1CCN(S(=O)(=O)c2ccccc2)CCCN(C(=O)C2(c3ccccc3)CC2)CCN1 | 1% | i | ? | -22% | 5% | · | · | · | ·
Cc1cc(C)n(CC(=O)N[C@@H]2CN(Cc3ccccc3)C[C@H]2CN(C)C)c(=O)n1 | 3% | i | i | i | 11µM* | -16% | -12% | 0% | 14%
COc1ccc(CC(=O)NC2CCN(c3cc(-c4ccc(F)cc4)[nH]n3)C2)cc1OC (configuration not stated) | ? | i | ? | ? | 13µM* | 22µM* | 22µM* | -1% | 24µM*
COC[C@H]1NC(=O)CC[C@H]1C(=O)NCc1cc(F)cc(F)c1 | -2% | · | i | -15% | · | · | · | · | ·
CC(=O)Nc1ccccc1-c1c(C)nn2c1N(C(=O)c1ccc(Oc3ccccc3)cc1)CCC2 | ? | i | ? | ? | 11µM* | 19µM* | 17µM* | 1% | 17µM*
COc1ccc(C(=O)N2CCCN(CCn3nc4n(c3=O)CCCC4)CC2)cc1 | -16% | · | · | -10% | · | · | · | · | ·
CC1(COc2cccnc2)COc2ccc(C(=O)NCc3ccc4c(c3)OCO4)cc2N1 (configuration not stated) | ? | i | -10%[88.5 µM] | ? | 25µM* | 31µM* | 31µM* | 1%[86.2 µM] | 22µM*
COc1ccc(CN2C(=O)CO[C@H](c3ccc(NC(=O)c4ccc(OC)cc4)cc3)[C@H]2CO)cc1 | ? | ? | 1% | ? | 8% | · | · | · | ·
Fc1ccc2c(CCNCc3cccc(OCC(F)(F)C(F)F)c3)c[nH]c2c1 | · | · | i | · | · | · | · | · | ·
N#Cc1ccc(CN2CCC3(CC2)CNc2ccccc2[S+](=O)([O-])N3)cc1 | ? | i | i | -29% | -25% | · | · | · | ·
O[C@@H]1CC(CNCc2cccc(Cl)c2)(COc2ccccc2)C[C@@H]1O (some centres not stated) | 100µM* | i | -10%[88.5 µM] | ? | -28%[70.6 µM] | ? | 31µM* | -7%[86.2 µM] | -27%[86.2 µM]
CCOc1ccccc1NC(=O)c1cc2n(n1)CC(c1ccc(Cl)cc1)OC2 (configuration not stated) | 0% | i | -11% | -2% | 3% | · | · | · | ·
O=C(c1nc2cccnc2n(CCc2ccccc2)c1=O)N1CCCC1 | -2% | · | -10% | -19% | · | · | · | · | ·
C[C@H](C(=O)N(C)CCC#N)C1CC[C@@]2(C)Cc3sc(NC(=O)C4CC4)nc3[C@@H](C)[C@@H]2[C@H]1O (some centres not stated) | -2% | ? | 2% | -10% | -11% | · | · | · | ·
Cc1cc(C)cc(NC(=O)c2ccc3c(c2)N(C)C2CCCCN2C3=O)c1 (configuration not stated) | ? | ? | i | ? | -19% | · | · | · | ·
